Hits are enriched below; roughly 15% of the tested compounds scored in any of these assays.
Pf growth 48h: P. falciparum growth inhibition at 48 hours (one generation). P. falciparum luciferase growth in erythrocytes, 48 h. Potency, µM (titrated, usually from 28.7 µM), without a hit: at the highest dose activity change, negative = inhibition, usual class: inhibitors. actives 5.9% (n = 310,000). AID 504832; also: potency is read from the fitted curve at half-maximal effect; % is scaled to controls: 0 for no effect and ±100 for the full control effect
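Here the parasites carry a stable luciferase gene and grow inside erythrocytes in Albumax-based RPMI medium with compound for one erythrocytic cycle. Activity is scored as loss of luminescent signal.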
HCMV antiviral: human cytomegalovirus inhibition; HFF cells, HCMV-luciferase reporter, 72 h; stronger effect = lower value; actives 4.5% (n = 410,000); AID 1259415; activity change, negative = inhibition, % at 57.5 µM; in the data active = activity change below about -60%; inconclusive = no clear call, values can overlap the other calls; inactive = above about -39%; also: % is scaled to controls: 0 for no effect and ±100 for the full control effect
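Cell-based, HFFs, 1000 cells/well, 16 h 37C; cpds in DMSO + HCMV-luc, MOI 1 PFU/cell; 72 h 37C; OneGlo luminescence after 5 min RT; norm. to buffer vs Salinomycin 10uM.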
Pf growth 96h: P. falciparum growth inhibition at 96 hours. P. falciparum luciferase reporter growth, 96 h. Potency, µM (highest dose often 28.7 µM), without a hit: at the top dose activity change, negative = inhibition, actives largely listed as inhibitors. actives 6.9% (n = 320,000). AID 504834; also: potency is read from the fitted curve at half-maximal effect; % is scaled to controls: 0 for no effect and ±100 for the full control effect
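96 h incubation, 37 C, 5% CO2, of luciferase-reporter P. falciparum-infected RBCs (2% hematocrit, 0.05% parasitemia final) with test compounds; endpoint luminescence.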
Sm TGR block: blocks Schistosoma mansoni thioredoxin glutathione reductase | purified TGR, DTNB reduction, TNB absorbance 405 nm | Potency, µM (doses to about 114 µM), for the others: at the highest dose activity change, negative = inhibition, usual class: inhibitors | actives 3% (n = 360,000) | AID 485364; also: potency is read from the fitted curve at half-maximal effect; % is scaled to controls: 0 for no effect and ±100 for the full control effect; nearly all actives have a fitted effect of over 60% in size
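First, TGR (20 nM dispensed) and NADPH were mixed with compound. Second, a 15 min room-temperature incubation followed. Third, further NADPH and then DTNB were added to start the reaction. Finally, TNB absorbance was monitored kinetically.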
SARS PLpro yeast: blocks SARS-CoV papain-like protease in a yeast assay; Potency, µM (titrated, usually from 32.9 µM), without a hit: at the highest dose activity, positive = growth rescue, usual class: activators; S. cerevisiae expressing SARS-CoV PLpro, growth rescue; AID 485353; actives 0.19% (n = 330,000); calls by dose curve; also: potency is read from the fitted curve at half-maximal effect; 0% is about no effect; nearly all actives have a fitted effect of over 55% in size
HCV inh: blocks hepatitis C virus; Huh7.5.1 HCVcc-Cre infection, luciferase reporter, 44 h; Potency, µM (series often up to 41.8 µM), for the others: at the top dose activity change, negative = inhibition, hits mostly inhibitors; actives 3.4% (n = 340,000); also: potency is read from the fitted curve at half-maximal effect; % is scaled to controls: 0 for no effect and ±100 for the full control effect
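Cells (1,000/well) were plated 4 h before compound, then infected with HCVcc-Cre virus (~0.5 moi). After 44 h further culture, infection was read as luciferase luminescence following a 15 min substrate incubation at room temperature.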
* marks the source's active call; other numbers are inactive results; i = inactive; ? = inconclusive; / = no result given; [ ] = remark or other dose. Unless noted, calls follow the shape of the dose curve; as a rule, active = well fitted curve in the direction sought with a large enough effect; inconclusive = small, poorly fitted or top-dose-only effect, or another doubt; inactive = no such curve, though single readings can be large; an effect the other way counts as inactive or inconclusive.

SMILES | Pf growth 48h | HCMV antiviral | Pf growth 96h | Sm TGR block | SARS PLpro yeast | HCV inh
CCN(C(=O)CN1CCCC(C)C1)c1c(N)n(Cc2ccccc2)c(=O)[nH]c1=O (configuration not stated) | / | 13.8 | / | / | 2.4% | 0.4%
O=C(C[n+]1ccccc1)N/N=C/c1ccc(F)cc1 | ? | -30.8 | ? | 18.4% | -1.7% | 2.3%
CC1CCc2sc(C(=O)N3CCN(c4ncccn4)CC3)cc2C1 (configuration not stated) | / | 21.0 | / | / | / | 33.7%
O=C(Nc1ccc(NC(=O)c2cc3ccccc3o2)cc1)c1ccc2c(c1)OCCO2 | ? | ? | i | 20.1% | 0.2% | ?
COc1cc(/C=C/C(=O)O)cc(S(=O)(=O)Nc2ccc(S(=O)(=O)N3CCCCC3)cc2)c1OC | 30.0% | -25.3 | 37.1% | 7.9% | 4.7% | 19.5%
O=C(NCC(=O)N1CCCCCCC1)c1ccc(Cl)c(Cl)c1 | / | -14.3 | / | / | / | /
CCN(CC(=O)Nc1ccc(S(=O)(=O)N2CCCCC2)cc1)Cc1ccccc1 | ? | -23.3 | ? | -17.0% | -0.4% | ?
COc1ccccc1-c1nnc(NC(C)=O)s1 | 196.3% | 35.4 | 7.38µM* | 0.5% | 2.6% | -17.8%
O=C(CSc1nccn(-c2ccc(Br)cc2)c1=O)NCc1ccccc1 | 13.1µM* | ? | ? | -29.0% | 2.4% | 6.3%
COc1cccc(N(CC(=O)N2CCN(C)CC2)S(=O)(=O)c2ccc(C)cc2)c1 | -10.2% | -3.8 | 11.7µM* | 17.5% | -1.5% | 12.3%
O=C(CCc1nnc(C2CCCCC2)o1)N1CCN(c2ccccc2F)CC1 | 62.4% | 57.0 | ? | -28.1% | -0.9% | 24.7%
CC(=O)c1ccc(NC(=O)CSc2nc(=O)n(Cc3ccncc3)c3c2CCC3)cc1 | / | 22.6 | / | 5.3% | / | /
CCC(C)(C)n1nnnc1CN1CCC(NC(=O)c2ccc(Br)cc2)CC1 | ? | -32.0 | 4.15µM* | 9.5% | 23.9% | ?
C=CCCC(=O)Nc1nc(C)c(-c2csc(Nc3cc(OC)ccc3OC)n2)s1 | ? | -1.4 | 13.1µM* | -3.5% | -5.6% | 3.16µM*
COC(=O)C1=C(c2ccc(OC(F)(F)F)cc2)C[C@@H]2CC[C@H]1N2C(=O)NCCOc1ccccc1 | 11.7µM* | -8.3 | 4.65µM* | -11.8% | -3.4% | ?
CCNC(=O)CC1SC(=Nc2ccc(C)c([N+](=O)[O-])c2)N(C)C1=O (configuration not stated) | / | 36.7 | / | / | / | -4.1%
COc1ccc(N2CCN(C(=O)c3cccn3-c3nnc(N4CCCC4)s3)CC2)cc1 | / | 0.0 | / | -22.9% | / | /
CCN(CC)C1=CC(=O)OC12CCCCC2 | -14.0% | 24.8 | / | 1.58µM* | 3.8% | 3.9%
COc1ccccc1-c1noc(CCC(=O)NC2CCCC2)n1 | -1.5% | 6.3 | 2.62µM* | -4.2% | 11.1% | -6.3%
CCOC(=O)[C@]12Cc3cc4c(cc3[C@H]1N(Cc1ccccc1)C(=O)c1ccccc12)OCO4 | / | -18.5 | / | / | / | ?
COc1ccc(C(=O)N/C(N)=N/c2nc3ccccc3o2)cc1 | 41.9% | 10.9 | ? | 5.4% | -5.3% | ?
CC(C)(C)OC(=O)N1CCC(C(=O)N2CCOCC2)CC1 | 42.0% | 15.8 | 5.2% | ? | 9.4% | 0.8%
O=C(Nc1ccc2c(c1)CCCN2C(=O)c1cccs1)c1ccc(F)c(F)c1 | / | ? | / | -1.6% | / | /
COc1ccc(C2CC(=O)C(C=NCCCN3CCOCC3)=C(O)C2)cc1 (configuration not stated) | 10.8% | 14.4 | 3.29µM* | ? | 0.2% | 6.8%
CCCCN(C(=O)CSc1nn(-c2ccc(F)cc2)c(=S)s1)c1c(N)n(CCCC)c(=O)[nH]c1=O | ? | -12.6 | 13.1µM* | -16.0% | 4.4% | ?
SMILES | Pf growth 48h | HCMV antiviral | Pf growth 96h | Sm TGR block | SARS PLpro yeast | HCV inh
Cc1[nH]c2ccccc2c1C(O)c1ccncc1 (configuration not stated) | 3.8% | -20.0 | 0.4% | 25.1µM* | 2.9% | 6.3%
O=C(C1CCC(C(=O)N2CCCCC2)CC1)N1CCCCC1 (configuration not stated) | 1.7% | -60.6* | 7.0% | -14.9% | -0.8% | 3.2%
Cc1ccccc1Oc1nc2c(c(=O)n(C)c(=O)n2C)n1Cc1ccc(Br)cc1 | / | 5.1 | / | -2.7% | / | /
Nc1ncc(S(=O)(=O)NCc2cccc(Cl)c2)cn1 | / | 17.1 | / | 6.6% | / | /
Cc1ccc(C)n1-c1ccc(N2CCOCC2)cc1 | 10.4µM* | -73.2* | ? | 24.2% | 0.2% | ?
C[C@@H]1CN([C@H](C)CO)C(=O)c2cc(C#Cc3ccccc3F)cnc2O[C@@H]1CN(C)S(=O)(=O)c1ccccc1F | / | -4.3 | / | / | / | /
COc1cc2ccccc2cc1C(=O)Nc1ccc(N2CCN(C(=O)C(C)C)CC2)cc1 | 11.7µM* | -4.4 | 14.7µM* | -0.7% | -1.9% | 10µM*
COCC(=O)Nc1cc([N+](=O)[O-])ccc1OC | 0.7% | -26.5 | 87.5% | 0.1% | 4.2% | -13.1%
Cc1c(C(=O)NCCNc2ncc(C(F)(F)F)cc2Cl)cccc1[N+](=O)[O-] | -19.4% | -7.8 | 1.0% | -0.5% | 1.0% | 11.2µM*
COc1ccc(N2CCN(S(=O)(=O)c3c(C)nc4sccn4c3=O)CC2)cc1 | 4.6% | 15.1 | 4.15µM* | 0.6% | -5.1% | 8.0%
CCN(CC)c1cc2c(cc1F)c(=O)c(S(=O)(=O)c1cccc(C)c1)cn2C | / | -64.1* | / | 17.0% | / | /
Cc1ccc(C(=O)COC(=O)c2cc(=O)[nH]c3ccccc23)cc1C | 33.5% | -12.5 | -5.1% | 0.6%[57.1 µM] | -0.9% | -6.1%
CCOc1ccc(CN2CCN(S(=O)(=O)c3ccc(NC(C)=O)cc3)CC2)cc1 | ? | -66.7* | 0.0% | -10.0% | 0.9% | ?
Cc1nn(C)c(C)c1CCNC(=O)Nc1cccc(Cl)c1C | / | -5.4 | / | 20.8% | / | /
Cc1nc(S(=O)(=O)N2CCN(c3cccc(Cl)c3)CC2)cn1C | / | -7.3 | / | -2.6% | / | /
COC(=O)C1=C(c2ccc(Cl)c(C(F)(F)F)c2)C[C@@H]2CC[C@H]1N2C(=O)NCc1ccco1 | ? | -26.4 | 8.28µM* | 25.2% | -6.4% | -10.7%
Cc1cc(=S)cc(C)n1CCO | 4.9% | -2.8 | 11.3% | 14.1µM* | 16.2% | 25.5%
CCN1C=C(C(C)=O)C(=O)CC1 | / | -25.2 | / | / | / | 17.2%
O=C(NCCOC12CC3CC(CC(C3)C1)C2)c1cccc(Br)c1 | 9.28µM* | 15.8 | 4.15µM* | 0.2% | -6.4% | ?
CC(CNc1nc2ccccc2c2nc(-c3ccccc3)nn12)c1ccccc1 (configuration not stated) | / | -93.8* | / | 0.8% | / | /
Cc1ccccc1NC(=O)Cc1nc(-c2c[nH]c(C(=O)N3CCCC3)c2)cs1 | 9.28µM* | 13.7 | 10.4µM* | -20.6% | 6.4% | ?

High-throughput results: PubChem BioAssay, National Center for Advancing Translational Sciences (NCATS)
